In all, about 330,000 compounds went through this assay and about 610 (0.18%) were called active. Where a call stands in place of a potency, no number is given. Roughly 2% stayed inconclusive and do not appear here. The sample as a whole holds a higher share of actives than the screen did. A number with no mark means an inactive call. The call rests on the fitted dose curve.
Potency means the concentration at half of the fitted maximal effect.

The test can be described thus: qHTS of Yeast-based Assay for SARS-CoV PLP. Further: nearly all actives have a fitted effect of over 55% in size. The following applies: S. cerevisiae expressing SARS-CoV PLpro; Potency: growth rescue; series mostly up to 32.9 µM. Background: Quantitative high-throughput screening tests each substance at several concentrations.
Turning to `COc1ccc(CC(=O)N/N=C/c2cc([N+](=O)[O-])cc(Br)c2O)cc1`, the Potency result was “inactive”.

For `COc1ccc(NC(=O)Nc2ccc3c(c2)C(=O)N([C@H](C)CO)C[C@H](C)[C@@H](CN(C)C(=O)Nc2ccc4c(c2)OCO4)O3)cc1`, the Potency result was “inactive”.

Consider `CN(C(=O)CN1C(=O)NC(C)(CCc2ccccc2)C1=O)c1ccccc1` (stereo unspecified), for which the Potency entry was “inactive”.

`Fc1ccc(CNCc2ccc(Br)cc2)cc1`: the Potency entry was “inactive”.

As to `CC1CCCCC1NC(=O)/C(C#N)=C/C=C/c1ccccc1[N+](=O)[O-]` (stereo unspecified), the Potency result is “inactive”.

Consider `CCC1CCCCN1C(=O)CSc1nc2c(c(=O)n1C)SC(C)C2` (stereo unspecified), for which the Potency entry was “inactive”.

For `Cc1nc2c(C(=O)NCc3cccs3)cnn2c(C)c1Cc1ccc(F)cc1`, the Potency result is “inactive”.

Turning to `CN(C)C(=O)N1CCNCC1`, the Potency entry is “inactive”.

Take `Cc1sc(NC(=O)C2=COCCO2)c(C#N)c1C`: the Potency result was “inactive”.

Take `CC(=O)c1ccc(NC(=O)C2CC(=O)Nc3nc4ccccc4n32)cc1` (stereo unspecified): the Potency entry is “inactive”.

Regarding `Cc1cc2ccccn2c1C(=O)c1cccc(S(=O)(=O)N2CCOCC2)c1`, the Potency result was “inactive”.

Take `O=C(C(NS(=O)(=O)c1cccc2nsnc12)c1ccccc1)N1CCN(c2ccccc2)CC1` (stereo unspecified): the Potency entry is “inactive”.

As for `COc1ccc(N(CCC(=O)NCCc2ccccc2)S(=O)(=O)c2ccc(C)cc2C)cc1`, the Potency entry was “inactive”.

Turning to `CCC(=O)Nc1c(C)n[nH]c1C`, the Potency is 10 µM (active).

`CCCCn1c(N)c(N(CC(C)C)C(=O)c2cnc(C)cn2)c(=O)[nH]c1=O`: the Potency result is “inactive”.

As to `CCCCOC(=O)CNc1nnc(SCC(=O)OCC)[nH]c1=O`, the Potency result was “inactive”.

Regarding `CCN(CC)c1ccc(/C=N/Nc2nc(C)cc(C)n2)c(O)c1`, the Potency is 5.01 µM (active).

Turning to `N#Cc1ccc(C2=CC(=O)C[C@H](c3ccc(Cl)cc3)C2)cc1`, the Potency entry was “inactive”.

Take `COc1ccc(N(C(=O)CNC(=O)c2ccco2)C(C(=O)NCC2CCCO2)c2ccccc2)cc1Cl` (stereo unspecified): the Potency result was “inactive”.

In the case of `CCOC(=O)c1c(N)c(C#N)nn1-c1ccccc1C(=O)OC`, the Potency result is “inactive”.

Consider `Cc1c2cnn(-c3ccccc3)c(=O)c2c(C)n1CCCC(=O)N1CCN(C)CC1`, for which the Potency result was “inactive”.

In the case of `Nc1nonc1-n1nnc(C(=O)N/N=C/c2cc(Br)ccc2O)c1CSC1=NCCS1`, the Potency was 4.47 µM (active).

For the compound `CC(C#N)(NC(=O)CN1CCN(S(=O)(=O)c2cc(C(F)(F)F)ccc2Cl)CC1)C1CC1` (stereo unspecified), the Potency entry was “inactive”.

Turning to `CCCN(CC1CC1)C(=S)NC(=O)c1ccccc1Br`, the Potency result is “inactive”.

Consider `CC(C)N1CCC(=NNc2ccc([N+](=O)[O-])cc2S(=O)(=O)N2CCOCC2)CC1`, for which the Potency result is “inactive”.

As to `CCOC(=O)N1CCN(C(=O)COC(=O)c2cccc(S(C)(=O)=O)c2)CC1`, the Potency entry is “inactive”.

With `COc1ccc(Cl)cc1NC(=O)CCS(=O)(=O)c1cc2c(cc1C)NC(=O)CO2`, the Potency entry was “inactive”.

On to `COc1ccc(NC(=O)CN(C)C(=O)c2ccc(NC3CC3)c([N+](=O)[O-])c2)cc1`, for which the Potency entry is “inactive”.

As for `CSc1nsc(SCC(=O)Nc2cc(C(=O)O)ccc2C)n1`, the Potency result is “inactive”.

On to `O=C(N/N=C/c1cc([N+](=O)[O-])ccc1O)/C(=C\c1cccs1)NC(=O)c1ccccc1`, for which the Potency is 3.98 µM (active).

For the compound `Cc1ccc2occ(/C=N/NC(=O)c3ccccc3C)c(=O)c2c1`, the Potency result is “inactive”.

For `O=C(COC(=O)Cc1ccccc1F)NNC(=O)c1ccc(Cl)cc1`, the Potency entry is “inactive”.

Turning to `CCOC(=O)C1C(=O)OC2(CCCC2)C1C(=O)OCC` (stereo unspecified), the Potency result was “inactive”.

Take `CCn1c(=O)c(=O)n(CC)c2cc(N3CCCCC3)c(NC(=O)c3ccc(Cl)cc3)cc21`: the Potency result was “inactive”.

Take `CC(C)c1c(C(=O)N/N=C/c2ccc(-c3ccccc3)cc2)nnn1-c1nonc1N`: the Potency entry is “inactive”.

`COC(=O)c1ccc(C(NC(=O)OCc2ccccc2)/C(C)=C/[C@@H](C)C(=O)NCc2ccc(OC)c(OC)c2)cc1` (stereo partly specified): the Potency result is “inactive”.

Consider `Cn1c(=O)c2c(SCC(=O)N3CCOCC3)nc(C3CC3)nc2n(C)c1=O`, for which the Potency result is “inactive”.

Turning to `CC1(C)CN=C(N2CCN(c3ncnc4sc5c(c34)CCCC5)CC2)S1`, the Potency entry was “inactive”.

With `Cc1ccc(N2C(=O)S/C(=C/c3cn(C)c4ccccc34)C2=O)cc1`, the Potency result is “inactive”.

Regarding `CC(C)c1c(C(=O)N/N=C/c2ccccc2C(=O)O)nnn1-c1nonc1N`, the Potency is 5.01 µM (active).

Consider `Nc1ccccc1SC(C[N+](=O)[O-])c1ccccc1` (stereo unspecified), for which the Potency result was “inactive”.

On to `CCc1ccccc1N1C(=O)C2C3CC(=O)C(c4ccccc43)C2C1=O` (stereo unspecified), for which the Potency entry is “inactive”.

With `CC(=N\NC(=O)c1cc(Br)ccc1O)/C(=N/O)C(=O)Nc1ccccc1`, the Potency result was “inactive”.

`Cc1cc(OC(=O)c2ccccc2Cl)ccc1N1C(=O)CCC1=O`: the Potency entry was “inactive”.

As for `CCCCNS(=O)(=O)CCNCc1ccccc1OC`, the Potency result is “inactive”.

On to `N#Cc1ccc(-c2nc3cc(C#N)c(C#N)cc3nc2-c2ccccc2)cc1C#N`, for which the Potency entry was “inactive”.

As for `COc1ccc(-c2cc(=O)oc3cc(OC(C)C(=O)NCC4CCC(C(=O)O)CC4)ccc23)cc1` (stereo unspecified), the Potency entry was “inactive”.

Take `CN(C(=O)COC(=O)CCCc1c[nH]c2ccccc12)c1c(N)n(Cc2ccccc2)c(=O)[nH]c1=O`: the activity, positive = growth rescue was 2.28% [at 6.58 µM].

Take `COc1ccc(CNC(=O)C(=O)NCC2OCCN2C(=O)c2ccc(OC)cc2)cc1` (stereo unspecified): the Potency result is “inactive”.

Regarding `CCOC(=O)C1CCN(S(=O)(=O)c2c(C)noc2C)CC1`, the Potency result was “inactive”.

In the case of `COC(=O)[C@]1(C)CCC[C@@]2(C)C3CC[C@]4(OC(C)=O)C[C@@]3(CCC21)CC4=NO` (stereo partly specified), the Potency result was “inactive”.

On to `COC(=O)CCC(=O)N1CCCC(CO)(Cc2ccccc2)C1` (stereo unspecified), for which the Potency result is “inactive”.

`COc1ccc(C)cc1NC(=O)CSc1ccc(Cl)cc1`: the Potency result is “inactive”.

In the case of `COc1ccc(/C=N/NC(=O)c2ccncc2)cc1CN1CCCc2ccccc21`, the Potency entry was “inactive”.

With `CCOC(=O)[C@@H]1[C@H]2COc3cc(OC)ccc3[C@H]2N2C(=O)N(c3ccc(F)cc3)C(=O)[C@]12C`, the Potency entry is “inactive”.

As for `COC(=O)c1ccc(/C=N/OCC(=O)Nc2cc(F)ccc2F)cc1`, the Potency entry is “inactive”.

In the case of `CCCCNc1nc2ccccc2nc1NS(=O)(=O)c1cccs1`, the Potency entry was “inactive”.

On to `COC(=O)c1ccc(NC(=O)CN(c2ccc(C)cc2)S(=O)(=O)c2c(C)n[nH]c2C)cc1`, for which the Potency entry is “inactive”.

For the compound `CC(=O)c1cn(CCCCCCCCCCn2cc(C(C)=O)c(=O)[nH]c2=O)c(=O)[nH]c1=O`, the Potency result was “inactive”.

`C=CCn1c(C23CC4CC(CC(C4)C2)C3)n[nH]c1=S`: the Potency was 11.2 µM (active).

Take `COc1ccc(C(C(=O)NC(C)(C)C)N(Cc2ccc(F)cc2)C(=O)CCC(=O)Nc2cc(C)on2)cc1` (stereo unspecified): the Potency entry is “inactive”.

The values above are taken from PubChem BioAssay AID485353 (National Center for Advancing Translational Sciences (NCATS), 2010).
